These results are taken from PubChem BioAssay AID463173 (ICCB-Longwood Screening Facility, Harvard Medical School, 2010).

The structures appear in SMILES notation. Hit rate of the full screen: of about 52,000 compounds, about 4,300 (8.3%) were called active. No stated cut-off is given here; in the data, active means survival mostly below about 52% (no sharp cut-off); inactive means mostly above about 56%. The full list was thinned out, with actives kept by preference.

For the assay, the system named is DeltatarO mutant. As to the kind of experiment: S. aureus survival, RN4220 and DeltatarO strains – OD600, teichoic acid synthesis inhibitors, primary screen (AID 463173). The conditions noted are these: S. aureus RN4220 wild type/DeltatarO growth, OD600, 18 h, hits give low values, screened at 18.75 µg/mL (by protocol).
`COc1ccc(-c2nnc(SCC(=O)Nc3cccc(C(F)(F)F)c3)nc2-c2ccc(OC)cc2)cc1`: the survival is 87% (inactive).

For `Cc1ccc(CN2C(=O)C(O)(c3c[nH]c4ccccc34)c3cc(Cl)ccc32)cc1` (centres undefined), the survival was -3% (active).

On to `CCOc1ccc(-c2cc(C(=O)NCc3ccc(C)cc3)c3ccccc3n2)cc1`, for which the survival is 87% (inactive).

Take `Cc1ccc(C)c(NS(=O)(=O)c2cc3c4c(c2)C(C)C(=O)N4CCC3)c1` (centres undefined): the survival is 106% (inactive).

In the case of `O=C(Nc1nc2c(Cl)cccc2s1)c1ccc(S(=O)(=O)N2CCc3ccccc32)cc1`, the survival was 69% (inactive).

`CCSc1ncc(Cl)c(C(=O)Nc2nc3ccc(Cl)cc3s2)n1`: the survival is 100% (inactive).

As for `Cc1ccc(S(=O)Cc2ccc(C(=O)NCc3ccc(OC(C)C)cc3)o2)cc1` (centres undefined), the survival was 51% (inactive).

In the case of `COc1ccccc1-c1cc2nc(C)c(CCC(=O)NCCc3ccc(SC)cc3)c(C)n2n1`, the survival was 81% (inactive).

With `Cc1ccc(CCNC(=O)c2oc(=O)c3ccccc3c2-c2ccc(C)cc2)cc1`, the survival is 28% (active).

As for `Cc1cc(C)cc(NC(=O)Nc2ccc3nc(N4CCN(C)CC4)cc(C)c3c2)c1`, the survival was 117% (inactive).

Regarding `COc1ccc(C2=Nc3ccc(OC(F)(F)F)cc3NC(c3cccnc3)=N2)cc1`, the survival was 67% (inactive).

Take `COc1ccccc1NC(=O)Cn1c(=O)n(Cc2ccccc2)c(=O)c2ccccc21`: the survival was 75% (inactive).

As to `Cc1ccc(C)c(N(C)C(=O)Cc2c(C(=O)O)[nH]c3ccc(Cl)cc23)c1`, the survival was 40% (active).

With `CCCc1ccc(S(=O)(=O)N2CCC(c3nnc(-c4cccc(C)c4)o3)CC2)cc1`, the survival is 75% (inactive).

Consider `Cc1ccc(S(=O)(=O)N2CCC(C(=O)NCc3ccccc3Cl)CC2)cc1`, for which the survival is 74% (inactive).

`COc1ccc(CC(=O)Nc2nc3c(s2)CC(C)CC3)cc1` (centres undefined): the survival was 75% (inactive).

As to `COc1ccc(CCNC(=O)c2c(C)nn(-c3ccc(F)cc3)c2-n2cccc2)cc1OC`, the survival was 74% (inactive).

As for `Cc1ccc(-n2ncc3c(NCc4ccccc4)ncnc32)cc1C`, the survival is 70% (inactive).

Regarding `O=C(O)c1ccc(NS(=O)(=O)c2ccc(Cl)c(C(=O)Nc3ccccc3)c2)cc1`, the survival is 73% (inactive).

`Cc1ccc(CNC(=O)CCC(=O)N2CC(C)Sc3ccccc32)cc1` (centres undefined): the survival is 45% (active).

`CCCSCCCNC(=O)CN1C(=O)CCn2nc(-c3cn(C)c4ccccc34)cc21`: the survival is 77% (inactive).

In the case of `CCOc1ccc(NC(=O)c2nc(S(=O)(=O)Cc3ccccc3F)ncc2Cl)cc1`, the survival is 11% (active).

`COc1ccccc1-c1noc(-c2ccc(NCc3ccccc3)c([N+](=O)[O-])c2)n1`: the survival was 35% (active).

`O=C(Nc1ccccn1)C(=NO)C(=O)Nc1ccccn1`: the survival is 98% (inactive).

With `Cc1ccc(Cl)cc1N1CCN(C(=O)CCn2c(=O)c3cccn3c3cccnc32)CC1`, the survival is 39% (active).

On to `O=C(Nc1cccc(-c2nc3cccnc3s2)c1)c1cccc(Br)c1`, for which the survival is 32% (active).

Take `O=C(CSc1oc(-c2ccc(F)cc2)nc1S(=O)(=O)c1ccccc1)c1ccc(Cl)cc1`: the survival is 55% (inactive).

Consider `O=C(c1ccccc1Cl)N1CCN(CCc2ccccn2)CC1`, for which the survival was 52% (inactive).

As to `CC(C)Oc1ccccc1NC(=O)CSc1nccn1C`, the survival was 60% (inactive).

Consider `O=C(CN1C(=O)COc2ccc(S(=O)(=O)N3CCCCCC3)cc21)Nc1cccc(Cl)c1`, for which the survival was 60% (inactive).

On to `Cc1ccc(SCC(=O)Nc2ccc3oc(-c4ccc(F)cc4)nc3c2)cc1`, for which the survival was 80% (inactive).

For the molecule `Cc1cc(Nc2ccc(F)cc2)n2c(nc3ccccc32)c1C#N`, the survival is 89% (inactive).

On to `Cc1ccc(CNC(=O)Nc2cc(C(=O)NCc3ccc(C(C)C)cc3)ccc2N2CCCC2)cc1`, for which the survival was 79% (inactive).

`CCN(CCCNC(=O)CN1N=C(c2ccc(OC)cc2)CCC1=O)c1cccc(C)c1`: the survival is 123% (inactive).
